WT yeast gro inh – growth inhibition of WT strain, primary screen, mitochondrial fusion inhibitor project, WT and mutant strains, chemical genetic; mitochondrial fusion phenotypic screen; inhibition, % at 10 µM; 2.1% of 190,000 active; AID 1362, 2008; in the data active = inhibition above about 58%; tested in S. cerevisiae
KCC2 mod – KCC2 cotransporter modulators, thallium flux, primary screen, cell-based, HEK293 KCC2, FluoZin-2 fluorescence, MLSMR; B-score of Tl+ flux slope (higher = more flux/activation; lower = inhibition) at 10 µM; 2.2% of 190,000 active; AID 1456, 2008; KCC2 cells, thallium flux FluoZin-2 fluorescence; Solute carrier family 12 member 5 (Homo sapiens), Q9H2X9;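 active = thallium flux slope and its plate-corrected score both differing from the plate sample mean at a set confidence after two filtering rounds, in either direction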;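 note: slope of fluorescence scaled to starting intensity during 10 to 20 s after thallium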
Target sequence (Q9H2X9 whole entry, looked up): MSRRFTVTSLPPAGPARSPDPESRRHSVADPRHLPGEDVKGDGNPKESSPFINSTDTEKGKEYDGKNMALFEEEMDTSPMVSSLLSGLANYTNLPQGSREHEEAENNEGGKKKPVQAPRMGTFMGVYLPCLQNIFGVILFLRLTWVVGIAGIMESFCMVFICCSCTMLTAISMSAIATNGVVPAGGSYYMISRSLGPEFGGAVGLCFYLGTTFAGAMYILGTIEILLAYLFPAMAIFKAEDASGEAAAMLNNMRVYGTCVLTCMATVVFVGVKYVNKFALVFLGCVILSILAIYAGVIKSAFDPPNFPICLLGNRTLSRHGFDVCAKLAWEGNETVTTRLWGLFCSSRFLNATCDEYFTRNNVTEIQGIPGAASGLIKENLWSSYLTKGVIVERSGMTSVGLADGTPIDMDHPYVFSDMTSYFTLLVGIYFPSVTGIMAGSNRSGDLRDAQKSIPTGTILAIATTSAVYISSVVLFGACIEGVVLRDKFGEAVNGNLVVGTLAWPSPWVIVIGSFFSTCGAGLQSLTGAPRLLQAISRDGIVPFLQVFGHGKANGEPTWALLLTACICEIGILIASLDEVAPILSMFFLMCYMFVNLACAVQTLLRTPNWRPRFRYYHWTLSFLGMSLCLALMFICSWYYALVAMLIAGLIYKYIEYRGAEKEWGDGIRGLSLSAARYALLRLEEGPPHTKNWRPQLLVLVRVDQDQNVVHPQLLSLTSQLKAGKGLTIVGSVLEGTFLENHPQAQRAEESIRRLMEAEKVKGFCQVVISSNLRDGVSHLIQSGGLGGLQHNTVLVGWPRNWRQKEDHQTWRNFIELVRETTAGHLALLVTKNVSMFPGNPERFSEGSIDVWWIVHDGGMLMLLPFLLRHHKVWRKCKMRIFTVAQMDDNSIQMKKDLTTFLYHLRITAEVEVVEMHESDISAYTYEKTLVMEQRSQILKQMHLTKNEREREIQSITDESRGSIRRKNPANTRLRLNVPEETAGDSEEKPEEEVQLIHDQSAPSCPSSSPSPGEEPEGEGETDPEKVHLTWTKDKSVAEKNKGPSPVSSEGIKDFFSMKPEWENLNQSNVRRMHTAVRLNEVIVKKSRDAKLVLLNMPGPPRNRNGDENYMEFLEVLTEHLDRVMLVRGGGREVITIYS
Insulin prom inh – inhibitors of insulin promoter-driven GFP, primary screen, imaging, TRM-6 cells (human fetal islet line), eGFP reporter, cell count; reporter expression induced with tamoxifen; 0.9% of 130,000 active; AID 1273, 2008; inhibition, % at 2 µM;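 active = inhibition above the mean plus 3 SD, with well images judged a real hit on visual review, cut at about 60% in these data, passing the limit was not always enough; inconclusive = inhibition over the cutoff but images rejected on review; inactive = inhibition not above the cutoff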
Lmaj promast – Leishmania major promastigote growth inhibition, primary screen; inhibition, % at 10 µM; 9% of 200,000 active; Leishmania major promastigotes, resazurin fluorescence viability; in the data active = inhibition above about 50%;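 note: promastigotes grown with compound for 44 hours at 28 °C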
ROMK primary – ROMK potassium channel modulators, primary screen, cell-based, thallium flux, MLSMR library; AID 1918, 2009; B-score at 10 µM; Tet-inducible ROMK, thallium flux fluorescence; actives lie on both sides; 2% of 130,000 active;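 active = signal ratio slope over the read window, or its plate-corrected B-score, at least 3 SD from the plate mean, either direction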;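 note: B-score of the F/F0 ratio slope over 7 to 12 s after thallium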
Ins promoter up – insulin promoter activators in MIN6 cells, imaging, high-content screening, mouse beta cells. MIN6 insulin promoter-GFP reporter; active compounds read high. z-score at 5 µM. 0.3% of 190,000 active;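 active = z-score above 3 at 5 µM with at least 500 cells counted in the well; inconclusive = wells under 500 cells, flagged as cytotoxic or low count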
ROMK retest – ROMK channel modulator hit retest, confirmation, cell-based, thallium flux, duplicate, resupplied hits; fluorescence ratio; active compounds read low; 54% of 3,000 active; normalized thallium flux (F/F0 slope) at 10 µM; shares compounds with ROMK primary;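 active = Flux at 10 µM at least 3 SD below or above vehicle control mean in one or both replicates; inconclusive = no clear call, values can overlap the other calls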
Each line names hits and unclear results; the compound was inactive in the other large screens (follow-up assays come after a bar, where shown). Sampled rows, rich in hits. Any-hit rate of the full collection: about 12%.

CCNC(=O)c1c(O)c2ccccc2[nH]c1=O	ROMK primary 2.6 | ROMK retest inactive
C(#CCN1CCC(Cc2ccccc2)CC1)COCCOCc1ccccc1	ROMK primary -3 | ROMK retest 0.063
Cc1cc(NC(=O)CN2C(=O)/C(=C/c3cccc(Br)c3)SC2=S)no1	ROMK primary -4.22 | ROMK retest inactive
O=C(Nc1ccccc1N1CCOCC1)c1ccc(N2CCOCC2)c([N+](=O)[O-])c1	none (no result: ROMK primary)
OCCCNc1nc(-c2ccccc2)nc2c1oc1ccccc12	none (no result: WT yeast gro inh, Insulin prom inh, Lmaj promast, ROMK primary)
CC(C)c1ccc(-n2nc3ccc(N)cc3n2)cc1	none (no result: Insulin prom inh)
O=C(C1CCN(Cc2ccc(F)cc2)CC1)N(CCc1ccccc1)Cc1ccccc1	ROMK primary -3.5 | ROMK retest 0.046
COc1cccc(CNC(=O)CSCc2cnn(-c3ccccc3)c2-n2cccc2)c1OC	ROMK primary -3.3 | ROMK retest inactive
O=[N+]([O-])/C=C\c1ccc(N2CCCC2)c(F)c1	none (no result: ROMK primary) | ROMK retest 0.0421
C=CCSc1nnc(C)c(/C=C/Nc2ccc(Cl)cc2)n1	ROMK primary -2.99 (no result: Insulin prom inh, Ins promoter up) | ROMK retest 0.0461
COc1ccc(NC(=O)c2cc(S(=O)(=O)NCC3COc4ccccc4O3)ccc2F)cc1 (stereo not given)	none (no result: Insulin prom inh, ROMK primary)
COc1ccc(-n2nc(C#N)c(Cl)cc2=O)cc1	WT yeast gro inh 67, Lmaj promast 99, ROMK primary -2.8, Ins promoter up inconclusive | ROMK retest 0.052
CCOC(=O)N1CCC(n2c(SCC(=O)Nc3ccccc3OC)nc3ccccc3c2=O)CC1	ROMK primary -4.22 | ROMK retest 0.0653
Cc1cc(C2(c3ccc(O)c(C)c3)OC(=O)c3ccccc32)ccc1O	none | ROMK retest inactive
CC(NCC(O)COCc1ccc(Cl)cc1)c1ccccc1 (stereo not given)	ROMK primary -2.03 | ROMK retest 0.0491
C=CCNCCOc1ccc(C)cc1[N+](=O)[O-]	none (no result: Insulin prom inh, ROMK primary, Ins promoter up)
CCOc1ccccc1NC(=O)COC(=O)C(CC(C)C)N1C(=O)C2CC=CCC2C1=O (stereo not given)	none (no result: Insulin prom inh, ROMK primary) | ROMK retest 0.063
Cc1cc(/C=N/NC(=O)C(=O)NCc2ccccn2)c(C)n1-c1ccccc1	ROMK primary 2.7 | ROMK retest inactive
Cc1ccc(OCC(=O)c2c[nH]c3ccccc23)c([N+](=O)[O-])n1	none (no result: Insulin prom inh)
Cn1c(-c2cccc(OCc3ccccc3)c2)nc2c1c(=O)[nH]c(=O)n2Cc1ccccc1	none (no result: Ins promoter up)
CCN(/C=N/c1sc2c(c1C#N)CC(C)(C)NC2(C)C)CC	none (no result: KCC2 mod, Insulin prom inh)
CC12COC3(C(=O)Nc4cccnc4)CC1CCC32C (stereo not given)	none (no result: KCC2 mod)
c1ccc2cc(Sc3ncnc4c3oc3ccccc34)ccc2c1	none (no result: ROMK primary)
CCc1cc(OCCCCNCc2ccccc2)ccc1Cl	Lmaj promast 99, ROMK primary -3.6 | ROMK retest 0.054
COc1ccc(NC(=O)C23CC4CC(C2)CC(n2cnc(Br)n2)(C4)C3)c(C)c1	none (no result: ROMK primary, Ins promoter up)
COC(=O)c1sc2nc(C)nc(SCC(=O)N3CCC(C(=O)O)CC3)c2c1C	none
COc1cnc(-c2ccccn2)nc1Sc1ccc(C)cc1	Lmaj promast 100, ROMK primary -4.4 (no result: KCC2 mod) | ROMK retest inconclusive
CC(C)COC(=O)/C(C#N)=C/c1c[nH]c2ccccc12	none (no result: Insulin prom inh, ROMK primary) | ROMK retest 0.034
C=CCn1c(COc2ccccc2)nnc1SCC(=O)O	none (no result: Insulin prom inh, ROMK primary)
CCCCN(CCCC)CC(O)COc1ccccc1C(=O)Nc1ccccc1 (stereo not given)	Lmaj promast 91, ROMK primary -3.5 (no result: Insulin prom inh) | ROMK retest 0.053
CCC(C)(C)NC(=O)C(c1cccc(OC)c1OC)N(CCC(C)C)C(=O)CCC(=O)Nc1cc(C)on1 (stereo not given)	ROMK primary -2.5 (no result: Insulin prom inh) | ROMK retest 0.063
COc1ccccc1-c1ccc(/C=C2\C=CC(=O)O2)o1	none (no result: WT yeast gro inh, Insulin prom inh, Lmaj promast, ROMK primary) | ROMK retest 0.044
CC(=O)c1cccc(NC(=O)COC(=O)c2cccs2)c1	none
COC(=O)N1N=C(c2ccccc2)CC1(O)C(F)(F)F (stereo not given)	none (no result: KCC2 mod, ROMK primary, Ins promoter up)

Bioassay records: PubChem, several laboratories
